High-throughput results (PubChem BioAssay)
In the library only some 1.8% were active in any assay of this set; here they are far more common.
APOBEC3G inh – APOBEC3G DNA deaminase inhibitors, primary screen, biochemical, fluorescence, single-stranded DNA substrate, uHTS; DNA dC->dU-editing enzyme APOBEC-3G (Homo sapiens), Q9HC16; recombinant A3G, ssDNA deamination FAM/TAMRA fluorescence; inhibition, % at 20 µM; 0.28% of 330,000 active;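 active = inhibition of at least 40% at 20 µM, with no more than 30% in the related APOBEC3A deaminase screen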
CendR NRP1 mod – modulators of CendR peptide binding to NRP-1, primary screen, biochemical, fluorescence polarization, uHTS. inhibition, % at 25 µM. Neuropilin-1 (Homo sapiens), O14786. FAM-RPARPAR peptide binding to NRP-1. 0.85% of 360,000 active. AID 602438, 2012;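 active = inhibition or corrected inhibition above about 18%, plus a signal ratio from 0.5 to 1.5, limit read from the data, passing the limit was not always enough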
Target sequence (O14786 whole entry, looked up): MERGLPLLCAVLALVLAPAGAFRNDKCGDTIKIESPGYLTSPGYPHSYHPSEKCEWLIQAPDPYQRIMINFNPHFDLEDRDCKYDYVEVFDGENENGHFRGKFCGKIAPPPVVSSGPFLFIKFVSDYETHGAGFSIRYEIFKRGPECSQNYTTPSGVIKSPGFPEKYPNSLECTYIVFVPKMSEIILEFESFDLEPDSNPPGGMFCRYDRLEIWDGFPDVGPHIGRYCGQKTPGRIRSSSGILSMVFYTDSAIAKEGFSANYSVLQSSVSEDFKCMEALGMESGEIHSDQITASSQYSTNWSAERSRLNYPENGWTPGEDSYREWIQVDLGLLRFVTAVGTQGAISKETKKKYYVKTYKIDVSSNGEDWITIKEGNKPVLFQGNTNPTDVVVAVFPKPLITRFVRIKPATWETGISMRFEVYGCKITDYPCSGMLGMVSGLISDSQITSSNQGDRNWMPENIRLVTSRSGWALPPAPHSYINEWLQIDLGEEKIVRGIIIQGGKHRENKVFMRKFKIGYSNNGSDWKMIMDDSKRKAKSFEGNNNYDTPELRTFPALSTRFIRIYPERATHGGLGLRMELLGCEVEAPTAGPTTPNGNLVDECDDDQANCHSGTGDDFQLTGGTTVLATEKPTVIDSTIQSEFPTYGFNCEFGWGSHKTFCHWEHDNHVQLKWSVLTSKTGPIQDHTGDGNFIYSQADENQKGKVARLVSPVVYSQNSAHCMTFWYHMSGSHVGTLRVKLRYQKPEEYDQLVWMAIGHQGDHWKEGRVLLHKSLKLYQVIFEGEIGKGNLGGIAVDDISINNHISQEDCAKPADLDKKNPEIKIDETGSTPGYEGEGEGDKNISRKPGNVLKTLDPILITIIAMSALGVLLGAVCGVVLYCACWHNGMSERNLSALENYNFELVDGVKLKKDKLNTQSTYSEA
MIN6 prolif – inducers of MIN6 beta-cell proliferation, primary screen, ATP luminescence, uHTS. MIN6 cells proliferation, ATPlite luminescence, 48 h; cells starved in 0.2% serum; 100% = growth in 10% serum. proliferation, % at 10 µM. 0.29% of 330,000 active;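 active = compounds whose signal lies at least 3.5 SD above the mean of all wells on their plate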
VLA-4 inh – inhibition in human VLA-4 binding assay, primary screen, VLA-4 allosteric modulator project, MLPCN library, flow cytometry, VLA-4 expressing cells; Integrin alpha-4 (Homo sapiens), P13612; 0.2% of 330,000 active; ligand binding flow cytometry; inhibition, % (about 7 µM as worked out from the volumes in the protocol); in the data active = inhibition above about 50%
A3A deaminase – APOBEC3A ssDNA deaminase inhibitors, primary screen, selectivity assay for APOBEC3G inhibitor project, biochemical, FAM/TAMRA oligo cleavage fluorescence; inhibition, % at 20 µM; recombinant A3A, FAM/TAMRA ssDNA deamination fluorescence; 0.41% of 330,000 active; AID 493011, 2011;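 active = at least 40% inhibition at 20 µM here, with at most 30% in a related deaminase screen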
Hits are given with their value; . = inactive; / = no result shown.

SMILES	APOBEC3G inh	CendR NRP1 mod	MIN6 prolif	VLA-4 inh	A3A deaminase
CC(C)(C)c1ccc(-c2nc(O)c(CC(=O)O)s2)cc1	.	/	.	.	.
COC(=O)c1cc(C(=O)OCC(=O)c2ccc3c(c2)NC(=O)CO3)cc([N+](=O)[O-])c1	.	.	.	/	.
O=C1CSC(c2cn(-c3ccccc3)nc2-c2cccs2)N1CC1CCCO1 (centres undefined)	.	32	.	.	.
NC(=O)C(=O)NN=C1CCC(c2ccccc2)CC1 (centres undefined)	.	.	.	.	.
CCCCCCCCN1C(=O)[C@H](CC(=O)N2CCCC2)C[C@@]2(C(=O)OCC)CCCC=C12	/	.	/	/	/
c1ccc(Sc2ccccn2)cc1	.	.	.	.	.
OCC[C@@H]1C[C@@H](O)[C@H](O)[C@@]2(CCCc3ccccc3O2)O1	.	24.9	.	.	.
CCOC(=O)Nc1nnc(-c2cccc(OC)c2)s1	.	26	.	.	.
CC(Sc1nnc(CN2CCCC2)n1Cc1ccccc1)C(=O)Nc1ccc(F)cc1Cl (centres undefined)	/	.	/	/	/
NC(=O)c1cccc(-c2ccnc3c2CC(C(=O)Nc2cccc(C(F)(F)F)c2)O3)c1 (centres undefined)	/	.	/	/	/
CCCCN1CC[C@H]2C=CC[C@@H](C(=O)NCc3ccc(OC)cc3)[C@H]2C1=O	.	20.9	.	.	.
CN(C)/N=C/c1ccc(Sc2ccc([N+](=O)[O-])cc2[N+](=O)[O-])o1	.	33	.	.	.
O=C(Nc1ccc(F)cc1F)c1ccccc1-c1ccccc1	.	31	.	.	.
CCCN(C(=O)Cn1c(C(F)(F)F)nc2ccccc21)C1CCS(=O)(=O)C1 (centres undefined)	.	44.7	.	.	.
Cc1cc(Cl)ccc1C(=O)C1CCCN(C(=O)c2cncs2)C1 (centres undefined)	.	.	.	.	.
Cc1ccc(S(=O)(=O)Nc2cccc(C(=O)N3CCOCC3)c2)cc1	.	23	.	.	.
CN(C)CCOC(c1ccccc1)c1ccccc1	.	.	.	.	.
COc1ccc([C@H]2CC(=O)C=C(c3ccc4c(c3)OCCO4)C2)cc1	.	26	.	.	.
CC(C)n1ncc2c(C(=O)NCCc3ccc(F)cc3)cc(C3CC3)nc21	.	.	.	/	.
Cc1ccc(-n2c(N)c(C(=O)N3CCOCC3)sc2=S)cc1	.	.	.	.	.
C=CCNC(=O)c1ccccc1NS(=O)(=O)c1ccc(SC)cc1	.	.	.	.	.
COc1ccc(/C=N/N=C2/CC(C)(C)Cc3n[nH]c(=O)cc32)cc1	.	49.6	.	.	.
COc1cccc(CNC(=O)COc2cccc(-n3cnnn3)c2)c1	.	.	.	.	.
CN(N)c1nc(-c2ccccc2)nnc1C(F)(F)F	.	34.1	.	.	.
CC(=O)N/C(=C/C(C)C)c1ccccc1	.	.	.	.	.
SMILES	APOBEC3G inh	CendR NRP1 mod	MIN6 prolif	VLA-4 inh	A3A deaminase
O=c1nc(-c2ccccc2)c2cc(SC(F)F)ccc2[nH]1	.	.	.	.	.
CC(C)(C)CNC(=O)C1(C)CCN1C(=O)Cc1ccc(C(C)(C)C)cc1 (centres undefined)	/	33.2	/	/	/
OCC[C@@H]1C[C@@H](O)[C@H](O)[C@]2(OCc3ccccc32)O1	.	26.9	.	.	.
CC1CCN(C(=O)COC(=O)C2CCN(S(=O)(=O)c3ccc(Cl)c(C(F)(F)F)c3)CC2)CC1	.	.	.	.	.
O=C(Cc1ccc(S(=O)(=O)N2CCCC2)s1)N1CCN(c2ccccc2)CC1	.	.	.	.	.
Cc1cc2nc(NCCCO)n(CC(=O)c3cc(C(C)(C)C)c(O)c(C(C)(C)C)c3)c2cc1C	.	.	.	.	.
CCCCc1n[nH]c(=S)n1Cc1ccc(C)cc1	.	27	.	.	.
CCN(CC)S(=O)(=O)c1ccc(NC(=O)CCN2C(=O)C3CC=CCC3C2=O)cc1 (centres undefined)	.	.	.	.	.
